Pyk2 oligo antag: antagonists of Pyk2 self-association, primary screen, Q293 cells, FERM NanoBiT luminescence, HTS; Protein-tyrosine kinase 2-beta (Homo sapiens), Q14289; stronger effect = lower value; z-score (the deposit names both 25 µM and 10 µM); 99,000 tested, 0.83% active; AID 1347419, 2020;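 active = Z-score of -3 or lower, scaled per plate to the spread of control and sample wells; inactive = z-score above -3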;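 also: negative z-score means lost luminescence so less FERM oligomerization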
MRP1 act: H69AR viability gain despite doxorubicin, primary screen, MRP-1 activator project, H69AR cells, CellTiter-Glo | viability rescue | 140,000 tested, 0.61% active | viability increase, % at 10 µM;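 active = viability gain under doxorubicin at or above a set limit, the compound median plus 3 SD, cut at about 4.7% in these data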;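 also: MRP-1 overexpressing cells given doxorubicin 25 µM after compound pretreatment; 18-22 h compound pretreatment then 72 h with doxorubicin before readout; 0% = doxorubicin-only wells and 100% = vehicle-treated cells without doxorubicin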
CD11b adhes inh: inhibitors of CD11b/CD18 adhesion to fibrinogen, primary screen, K562 cells, luminescence | AID 1497, 2009 | inhibition, % at 10 µM | 93,000 tested, 0.54% active | ATPlite luminescence; Mn2+ added to activate the integrin;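 active = primary inhibition of 50% or more at 10 µM, then 40% or more on retest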
Mac1 fbg enh: enhancers of CD11b/CD18 adhesion to fibrinogen, primary screen, K562 cells, luminescence. AID 1499, 2009. ATPlite luminescence. Integrin beta-2 (Homo sapiens) + Integrin alpha-M (Homo sapiens), P05107+P11215. activation, % at 10 µM. 93,000 tested, 0.07% active;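 active = 10 µM primary screen giving 50% or more activity, confirmed by 40% or more on retest at that dose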
Cav3 T inh: Cav3.2 calcium influx blockers – cell-based, Fluo-4 calcium fluorescence, FDSS, MLSMR library, primary screen. Voltage-dependent T-type calcium channel subunit alpha-1H (Homo sapiens), O95180. Cav3.2-expressing cells; stronger effect = lower value. B-score at 10 µM. 100,000 tested, 4% active. AID 449739, 2010;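 active = single-dose well whose peak fluorescence ratio is a statistical outlier from its plate by either plate-standardised score or position-corrected B-score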
Target sequence (O95180 whole entry, looked up): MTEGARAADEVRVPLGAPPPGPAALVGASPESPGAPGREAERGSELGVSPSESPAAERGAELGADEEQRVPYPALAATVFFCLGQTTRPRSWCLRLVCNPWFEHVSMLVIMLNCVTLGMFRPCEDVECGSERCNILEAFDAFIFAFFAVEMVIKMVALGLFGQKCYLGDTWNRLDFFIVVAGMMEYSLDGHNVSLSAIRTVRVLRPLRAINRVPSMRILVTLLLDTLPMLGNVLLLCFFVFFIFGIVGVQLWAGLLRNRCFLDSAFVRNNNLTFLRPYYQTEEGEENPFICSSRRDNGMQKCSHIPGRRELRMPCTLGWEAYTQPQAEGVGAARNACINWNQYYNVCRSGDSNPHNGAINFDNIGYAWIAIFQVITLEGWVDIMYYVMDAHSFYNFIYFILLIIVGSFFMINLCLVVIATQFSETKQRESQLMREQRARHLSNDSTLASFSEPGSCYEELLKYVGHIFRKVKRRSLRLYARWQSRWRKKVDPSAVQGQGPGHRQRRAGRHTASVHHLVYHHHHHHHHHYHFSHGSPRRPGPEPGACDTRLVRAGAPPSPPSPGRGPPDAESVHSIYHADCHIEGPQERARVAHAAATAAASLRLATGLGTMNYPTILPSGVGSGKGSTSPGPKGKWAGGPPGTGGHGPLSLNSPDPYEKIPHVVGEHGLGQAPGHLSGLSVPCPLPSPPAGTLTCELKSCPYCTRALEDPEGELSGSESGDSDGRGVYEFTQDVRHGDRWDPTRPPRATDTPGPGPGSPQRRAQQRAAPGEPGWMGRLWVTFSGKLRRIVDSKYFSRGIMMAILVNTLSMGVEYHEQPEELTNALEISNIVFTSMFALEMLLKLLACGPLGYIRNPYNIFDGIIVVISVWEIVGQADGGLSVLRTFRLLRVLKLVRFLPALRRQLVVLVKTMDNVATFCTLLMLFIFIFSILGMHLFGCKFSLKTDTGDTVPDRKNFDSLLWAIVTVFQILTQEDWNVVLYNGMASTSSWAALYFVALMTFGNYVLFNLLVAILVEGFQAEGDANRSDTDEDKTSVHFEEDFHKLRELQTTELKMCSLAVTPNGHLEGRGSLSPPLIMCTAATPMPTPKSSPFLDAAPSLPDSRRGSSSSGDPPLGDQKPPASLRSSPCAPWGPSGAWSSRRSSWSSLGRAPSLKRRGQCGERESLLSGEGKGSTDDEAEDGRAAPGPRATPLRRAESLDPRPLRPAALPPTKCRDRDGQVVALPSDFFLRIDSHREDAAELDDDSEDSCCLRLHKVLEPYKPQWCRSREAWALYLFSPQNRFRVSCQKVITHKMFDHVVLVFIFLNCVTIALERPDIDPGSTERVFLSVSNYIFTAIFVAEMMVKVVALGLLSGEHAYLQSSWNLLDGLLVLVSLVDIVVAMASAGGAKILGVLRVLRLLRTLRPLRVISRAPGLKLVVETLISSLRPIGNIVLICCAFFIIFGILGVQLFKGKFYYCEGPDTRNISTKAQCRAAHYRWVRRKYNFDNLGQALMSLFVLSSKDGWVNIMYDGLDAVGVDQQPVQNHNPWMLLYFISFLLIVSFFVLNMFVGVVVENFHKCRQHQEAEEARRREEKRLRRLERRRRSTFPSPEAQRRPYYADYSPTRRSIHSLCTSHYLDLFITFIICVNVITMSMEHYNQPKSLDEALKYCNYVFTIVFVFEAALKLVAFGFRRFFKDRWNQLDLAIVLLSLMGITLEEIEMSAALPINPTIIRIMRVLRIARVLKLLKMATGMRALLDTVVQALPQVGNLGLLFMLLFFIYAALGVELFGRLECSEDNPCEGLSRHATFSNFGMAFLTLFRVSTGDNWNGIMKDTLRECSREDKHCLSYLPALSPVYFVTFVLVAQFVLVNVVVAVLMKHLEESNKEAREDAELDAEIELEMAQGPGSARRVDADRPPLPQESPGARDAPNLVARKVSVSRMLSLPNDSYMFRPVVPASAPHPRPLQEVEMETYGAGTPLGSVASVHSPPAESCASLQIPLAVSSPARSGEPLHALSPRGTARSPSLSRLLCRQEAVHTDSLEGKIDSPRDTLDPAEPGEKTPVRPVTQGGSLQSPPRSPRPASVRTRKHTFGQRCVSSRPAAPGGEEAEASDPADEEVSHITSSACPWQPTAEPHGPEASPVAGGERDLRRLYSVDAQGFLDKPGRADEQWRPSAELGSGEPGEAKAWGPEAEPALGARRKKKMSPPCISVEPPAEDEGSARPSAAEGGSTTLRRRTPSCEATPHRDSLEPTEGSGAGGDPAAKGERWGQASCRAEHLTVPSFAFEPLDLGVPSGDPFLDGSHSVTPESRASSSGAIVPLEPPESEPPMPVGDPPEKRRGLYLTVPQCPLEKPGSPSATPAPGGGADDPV
MRP reversal: reversal of MRP1-mediated doxorubicin resistance, primary screen, H69AR cells, doxorubicin co-treatment; H69AR cells + 2 uM doxorubicin, CellTiter-Glo, 72 h; differential viability (reversal), % at 10 µM; 85,000 tested, 0.04% active;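 active = viability drop by adding the cancer drug above about 55%, with treated viability meeting a 40% cutoff, limit read from the data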;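 also: viability without doxorubicin minus viability with 2 µM doxorubicin for each compound; larger differential means the compound sensitizes cells more to doxorubicin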
* marks the source's active call; other numbers are inactive results; x = no result shown. Shown are actives, neighbours in structure and some others; about 4.1% of the full set was active somewhere.

SMILES | Pyk2 oligo antag | MRP1 act | CD11b adhes inh | Mac1 fbg enh | Cav3 T inh | MRP reversal
O=C1Nc2ccc(Cl)cc2[C@@](C#CC2CC2)(C(F)(F)F)O1 | x | x | x | x | -5.24* | x
O=C(CSc1ncn[nH]1)NC12CC3CC(CC(C3)C1)C2 | -0.18 | 5.1* | 14.3 | -0.7 | -0.133 | 4.5
CCOC(=O)c1cnc(SCc2cccc(C)c2)nc1N | -1.14 | 1.8 | -21.4 | 8.3 | -4.86* | 11.9
CC1Cc2ccccc2N1S(=O)(=O)c1cccs1 (stereo unspecified) | 0.16 | -3.5 | 81.8 | -3.9 | -1.28 | -8.3
Cc1nnc(N2C(=O)c3oc4ccccc4c(=O)c3C2c2ccco2)s1 (stereo unspecified) | x | -1.1 | -19.2 | 1.8 | 0.743 | 4.5
Clc1ccccc1CSc1cc2c(nn1)-c1ccccc1CC2 | 0.52 | -5.0 | x | x | x | x
CC1=C(C(=O)OCC(C)C)[C@]23C(=O)c4ccccc4[C@@]2(O1)OC(N)=C3C#N | 0.71 | -2.5 | x | x | -3.92 | -0.7
COc1ccc(NC(C)c2cc(Cl)ccc2O)cc1 (stereo unspecified) | -1.22 | -1.5 | -5.9 | 2.1 | x | 4.6
Cn1c(=O)[nH]c(=O)c2[nH]c(N(Cc3ccccc3)Cc3ccccc3)nc21 | -3.22* | -1.2 | -7.4 | 21.2 | -0.891 | 4.0
Cc1cc(Oc2ccccc2F)nc(NCc2ccccc2)n1 | -1.54 | -2.1 | 2.1 | -6.9 | -2.56 | -31.0
Cc1ccccc1-c1cc(C(=O)n2cccn2)c2cc(Cl)ccc2n1 | -0.84 | -2.9 | x | x | 0.119 | x
CCc1c(C#N)c(SCCC(=O)Nc2ccc(F)cc2)nc2c1C(=O)CC(C)(C)C2 | -3.23* | -4.8 | 40.8 | -4.1 | -1.92 | x
COc1ccc(C2C(C#N)=C(N)OC3=C2C(=O)CCC3)cc1Cn1cc([N+](=O)[O-])cn1 (stereo unspecified) | x | -3.0 | -3.6 | -1.4 | x | x
O=C(NC1CCCC1)c1sc(=S)n2c1[nH]c(=O)c1ccccc12 | -3.14* | -1.6 | 94.9* | -7.8 | -2.86 | -33.9
N#C/C(=C/c1ccc(N2CCCCC2)o1)c1cccc(F)c1 | -0.28 | -2.5 | 28.0 | -0.9 | -5.6* | -18.2
CCOC(=O)N1CCN(S(=O)(=O)c2ccc(C)cc2)C1c1ccccc1 (stereo unspecified) | -0.8 | -3.7 | 9.3 | -0.3 | -4.1* | 12.8
CCCC(C(=O)NCc1ccccc1)N(C(=O)Cn1nnc(-c2cccs2)n1)c1ccc2c(c1)OCCO2 (stereo unspecified) | -2.56 | -1.5 | x | x | 0.72 | 10.0
O=C(Nc1ccn(Cc2c(F)c(F)cc(F)c2F)n1)c1ccc(COc2ccc(Cl)cc2Cl)o1 | 0.51 | 13.4* | -0.5 | -1.8 | -1.27 | x
COc1ccc(NC(=O)C(=O)N/N=C/c2cc(C)n(-c3cccc(Cl)c3Cl)c2C)c(OC)c1 | 0.04 | 5.3* | 30.3 | -5.2 | -3.26 | x
Cc1cccc(CSc2nnc(-c3cccs3)n2Cc2ccco2)c1 | -1.74 | -3.7 | x | x | -5.54* | 7.6
COc1ccc(NC(C)C(=O)Nc2ccc(C(C)(C)C)cc2)cc1Cl (stereo unspecified) | -1.38 | -1.3 | 15.6 | -2.5 | -6.02* | x
CC(C)CC(=O)Nc1ncnc2c1C(=O)CC(C)(C)C2 | -0.86 | -0.5 | -5.9 | 6.5 | 0.403 | 12.4
S=C(NCc1ccccc1Cl)NC1CCCC1 | x | -2.8 | x | x | x | x
CC1=C/C(=N\OS(=O)(=O)c2ccccc2)C(C)=CC1=O | -0.88 | -2.3 | 96.8* | -9.0 | 2.54 | x
Cc1nc2ccccc2n2c(O)c(CC(=O)O)cc12 | 0.26 | -0.5 | -46.2 | 5.1 | -6.29* | -15.7
SMILES | Pyk2 oligo antag | MRP1 act | CD11b adhes inh | Mac1 fbg enh | Cav3 T inh | MRP reversal
O=C(Nc1cccc(NC(=O)c2ccc(-c3cccc(Br)c3)o2)c1)c1ccco1 | -2.58 | -4.0 | x | x | -2.89 | -10.8
CCN1CCN(c2oc(-c3ccc(OC)cc3)nc2C#N)CC1 | 1.02 | x | x | x | 0.347 | 9.8
CCc1nc(N2CCOCC2)c(C#N)c2c1CCCC2 | -0.67 | 0.5 | 1.7 | 0.1 | -4.46* | -5.7
CCc1ccc(NC(=O)c2cnc3scc(C)n3c2=O)cc1 | x | -3.7 | 3.0 | 4.7 | x | 1.2
CC1CCN(c2nc3c(c(=O)[nH]c(=O)n3C)n2Cc2ccccc2Cl)CC1 | x | -3.3 | x | x | -4.5* | 33.8
COc1ccccc1NC(=O)c1ccc(-c2ccc(Br)cc2)o1 | -1.18 | -1.9 | 7.3 | 7.8 | 0.038 | -22.1
Cc1nnc(SCC(=O)Nc2nsc(-c3ccccc3)n2)s1 | -0.24 | -2.8 | 5.8 | -3.5 | -0.0214 | -2.4
Cn1c(=O)c2c(nc(SCC(=O)NC3CCCCC3)n2C)n(C)c1=O | x | x | x | x | x | 6.0
O=C(Nc1cccc(NC(=O)c2ccc(-c3ccc(Br)cc3)o2)c1)c1ccccc1 | -0.28 | -4.6 | 0.4 | -4.1 | -6.13* | -5.5
CCOc1ccc(C2=NNC(c3cccs3)=Nc3ccc(OC)cc32)cc1OCC | -0.01 | -5.0 | x | x | -8.07* | -32.7
CCOC(=O)C1=C(C)NC(C)=C(C(=O)OCC)C1/C=C/c1ccccc1OC | x | -1.0 | 18.7 | 5.5 | x | x
Cc1ccc2cc3cc(C(=O)NCCC(C)C)oc3nc2c1 | 0.77 | -0.1 | -8.0 | -2.6 | 0.503 | -0.9
CC(NC(=O)c1ccco1)C1COc2ccccc2O1 (stereo unspecified) | 0.57 | -1.2 | -0.8 | 3.6 | -0.0145 | 6.0
CCOc1ccc(Nc2ncnc3c2cnn3Cc2ccccc2)cc1 | -3.13* | 1.4 | x | x | -2.66 | 21.8
CCCCC1(Cc2ccc([N+](=O)[O-])cc2)C(=O)N(c2ccccc2)N(c2ccccc2)C1=O | -0.99 | -0.6 | x | x | -4.8* | x
O=C(NCC1COc2ccccc2O1)C1C2C=CC3(CN(Cc4ccccc4Cl)C(=O)C13)O2 (stereo unspecified) | -0.08 | 0.1 | x | x | -8.66* | -8.3
C#CCOCCOCCOCCNc1nc(N2CCN(C(=O)C(Cc3ccc(O)cc3)n3cc(C(N)CC(C)C)nn3)CC2)nc(N2CCN(C(=O)C(Cc3cc4ccccc4[nH]3)n3cc(C(N)Cc4ccc(O)cc4)nn3)CC2)n1 (stereo unspecified) | x | x | x | x | 0.877 | x
Cc1ccc2nc(C)c(C(=O)N/N=C/c3ccccc3[N+](=O)[O-])cc2c1 | 0.45 | -1.8 | x | x | x | x
CC1CCCN(C(=O)Nc2cccc(NC(=O)N3CCCC(C)C3C)c2)C1C (stereo unspecified) | 0.53 | -0.6 | -4.7 | 9.1 | -5.78* | 5.9
CCC(=O)Nc1ccc(NC(=O)CSc2nnc(C(C)C)n2C)cc1 | -0.38 | -1.2 | -1.5 | 4.7 | 0.0959 | 2.9
Cc1ccc(NC(=O)Cc2ncc(C(F)(F)F)cc2Cl)cc1Cl | -0.08 | -2.0 | -4.6 | -3.3 | -4.79* | x
O=c1ccn(-c2cccc(C(F)(F)F)c2)nc1-c1ccn(-c2cccc(Cl)c2)n1 | -1.36 | -3.7 | x | x | -5.69* | x
Cc1ccc(Nc2nc3nonc3[nH]c2=O)cc1C | -1.61 | 1.5 | 99.5* | -11.0 | x | -9.7

Screening data deposited in PubChem by several laboratories.
